Assay [1] concerns the target Protein kinase C gamma type (Homo sapiens) (UniProt P05129). The conditions noted are these: at 1 µM.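 Also: each value is an averaged percent inhibition of the enzyme.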
The target in assay [2] is T1, Protein kinase C iota type (Homo sapiens) (UniProt P41743).
T1 sequence (whole entry): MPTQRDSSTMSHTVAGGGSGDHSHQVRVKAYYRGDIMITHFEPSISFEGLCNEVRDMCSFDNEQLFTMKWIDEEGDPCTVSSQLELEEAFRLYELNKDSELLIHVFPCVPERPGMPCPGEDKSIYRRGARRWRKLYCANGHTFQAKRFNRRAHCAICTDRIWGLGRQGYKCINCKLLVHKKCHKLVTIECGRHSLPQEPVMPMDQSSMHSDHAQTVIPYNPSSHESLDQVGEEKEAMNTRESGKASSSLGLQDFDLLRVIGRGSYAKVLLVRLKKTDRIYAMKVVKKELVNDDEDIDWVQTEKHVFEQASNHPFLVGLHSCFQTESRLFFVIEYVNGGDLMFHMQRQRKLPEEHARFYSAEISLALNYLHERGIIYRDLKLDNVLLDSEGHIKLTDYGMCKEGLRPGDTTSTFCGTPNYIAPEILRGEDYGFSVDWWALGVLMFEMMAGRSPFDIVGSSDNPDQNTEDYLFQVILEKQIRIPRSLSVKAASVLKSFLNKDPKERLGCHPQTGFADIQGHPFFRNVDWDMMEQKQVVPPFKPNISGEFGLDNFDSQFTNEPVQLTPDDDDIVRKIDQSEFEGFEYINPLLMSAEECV
The conditions noted are these: at 0.1 µM.

Assay [3] addresses T1, Protein kinase C iota type (Homo sapiens). The conditions noted are these: at 1 µM.
The target of assay [4] is Protein kinase C theta type (Homo sapiens) (UniProt Q04759). The settings on record: at 0.1 µM.
For assay [5] the target is unchanged. The conditions noted are these: at 1 µM.
In assay [6] the target is Protein kinase C beta type (Homo sapiens) (UniProt P05771). The settings on record: at 0.1 µM.
Assay [7] shares this target. The conditions noted are these: at 1 µM.
The target of assay [8] is T2, Serine/threonine-protein kinase D1 (Homo sapiens) (UniProt Q15139).
T2 sequence (whole entry): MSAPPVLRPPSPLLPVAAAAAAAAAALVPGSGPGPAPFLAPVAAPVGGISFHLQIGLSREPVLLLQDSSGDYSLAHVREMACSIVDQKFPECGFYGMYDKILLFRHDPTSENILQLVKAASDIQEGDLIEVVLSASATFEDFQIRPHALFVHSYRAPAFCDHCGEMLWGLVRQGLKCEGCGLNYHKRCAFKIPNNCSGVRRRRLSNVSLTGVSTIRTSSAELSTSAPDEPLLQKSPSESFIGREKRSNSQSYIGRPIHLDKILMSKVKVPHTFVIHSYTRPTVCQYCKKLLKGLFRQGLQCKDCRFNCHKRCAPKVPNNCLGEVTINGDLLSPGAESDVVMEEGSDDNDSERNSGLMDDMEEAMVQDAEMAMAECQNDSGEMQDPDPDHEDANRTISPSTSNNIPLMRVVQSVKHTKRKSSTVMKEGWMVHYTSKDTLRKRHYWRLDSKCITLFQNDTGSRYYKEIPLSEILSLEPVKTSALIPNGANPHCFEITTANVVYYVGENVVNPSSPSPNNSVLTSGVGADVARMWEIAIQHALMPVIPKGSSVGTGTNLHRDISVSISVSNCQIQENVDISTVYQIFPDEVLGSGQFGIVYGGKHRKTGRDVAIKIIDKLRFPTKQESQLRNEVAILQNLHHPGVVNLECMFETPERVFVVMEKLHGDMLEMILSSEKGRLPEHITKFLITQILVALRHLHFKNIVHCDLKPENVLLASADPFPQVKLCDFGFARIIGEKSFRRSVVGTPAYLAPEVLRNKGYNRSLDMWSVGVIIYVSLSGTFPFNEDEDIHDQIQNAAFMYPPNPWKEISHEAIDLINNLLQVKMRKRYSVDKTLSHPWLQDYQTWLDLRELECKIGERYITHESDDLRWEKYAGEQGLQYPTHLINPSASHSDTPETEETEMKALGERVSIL
The conditions noted are these: at 0.1 µM.

Assay [9] addresses T2, Serine/threonine-protein kinase D1 (Homo sapiens). The settings on record: at 1 µM.
The target of assay [10] is T3, Serine/threonine-protein kinase D2 (Homo sapiens) (UniProt Q9BZL6).
T3 sequence (whole entry): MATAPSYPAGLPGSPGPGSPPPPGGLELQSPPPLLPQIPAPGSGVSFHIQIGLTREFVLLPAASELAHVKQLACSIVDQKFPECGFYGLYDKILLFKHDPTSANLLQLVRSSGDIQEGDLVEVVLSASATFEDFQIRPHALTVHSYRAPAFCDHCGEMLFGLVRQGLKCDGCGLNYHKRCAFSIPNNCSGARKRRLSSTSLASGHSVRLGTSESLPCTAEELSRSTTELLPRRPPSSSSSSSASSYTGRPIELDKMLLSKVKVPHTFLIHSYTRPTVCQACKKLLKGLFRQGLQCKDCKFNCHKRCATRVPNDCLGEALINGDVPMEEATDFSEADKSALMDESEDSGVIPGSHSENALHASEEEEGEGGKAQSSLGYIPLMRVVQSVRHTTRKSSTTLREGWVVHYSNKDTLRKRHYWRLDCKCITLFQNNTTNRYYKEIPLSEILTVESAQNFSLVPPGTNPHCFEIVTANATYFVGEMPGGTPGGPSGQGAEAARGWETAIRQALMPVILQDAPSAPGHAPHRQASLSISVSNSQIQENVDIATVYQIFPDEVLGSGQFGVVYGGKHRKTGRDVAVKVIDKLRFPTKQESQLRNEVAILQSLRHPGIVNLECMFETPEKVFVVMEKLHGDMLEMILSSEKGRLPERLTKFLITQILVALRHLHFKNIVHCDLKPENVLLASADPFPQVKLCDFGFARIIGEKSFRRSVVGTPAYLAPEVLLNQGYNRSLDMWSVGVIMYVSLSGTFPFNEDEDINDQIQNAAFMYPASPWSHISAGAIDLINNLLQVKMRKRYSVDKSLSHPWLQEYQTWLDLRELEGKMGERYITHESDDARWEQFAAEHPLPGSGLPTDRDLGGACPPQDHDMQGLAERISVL
The conditions noted are these: at 0.1 µM.

The target of assay [11] is T3, Serine/threonine-protein kinase D2 (Homo sapiens). The conditions noted are these: at 1 µM.
For assay [12], the target named is T4, Serine/threonine-protein kinase D3 (Homo sapiens) (UniProt O94806).
T4 sequence (whole entry): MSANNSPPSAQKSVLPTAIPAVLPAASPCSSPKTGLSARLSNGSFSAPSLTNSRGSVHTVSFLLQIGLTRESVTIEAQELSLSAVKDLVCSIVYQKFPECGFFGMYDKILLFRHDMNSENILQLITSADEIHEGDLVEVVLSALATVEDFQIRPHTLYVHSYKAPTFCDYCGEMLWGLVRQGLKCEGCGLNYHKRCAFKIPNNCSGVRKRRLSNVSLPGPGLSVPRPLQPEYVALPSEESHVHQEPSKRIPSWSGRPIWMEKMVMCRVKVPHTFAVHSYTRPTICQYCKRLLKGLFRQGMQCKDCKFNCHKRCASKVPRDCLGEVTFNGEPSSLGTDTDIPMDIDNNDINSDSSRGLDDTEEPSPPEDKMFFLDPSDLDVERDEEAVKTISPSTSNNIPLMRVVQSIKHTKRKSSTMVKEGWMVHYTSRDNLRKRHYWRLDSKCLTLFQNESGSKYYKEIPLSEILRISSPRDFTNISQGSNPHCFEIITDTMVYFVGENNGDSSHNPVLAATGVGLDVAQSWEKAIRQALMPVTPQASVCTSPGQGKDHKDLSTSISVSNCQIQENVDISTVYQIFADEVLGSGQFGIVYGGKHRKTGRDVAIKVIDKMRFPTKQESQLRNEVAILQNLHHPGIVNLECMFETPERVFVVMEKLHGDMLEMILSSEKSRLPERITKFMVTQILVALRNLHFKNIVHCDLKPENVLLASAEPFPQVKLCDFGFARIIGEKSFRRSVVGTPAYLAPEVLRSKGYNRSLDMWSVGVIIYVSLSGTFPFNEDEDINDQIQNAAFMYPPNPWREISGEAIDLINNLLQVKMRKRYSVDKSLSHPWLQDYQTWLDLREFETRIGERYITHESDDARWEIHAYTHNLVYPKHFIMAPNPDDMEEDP
The conditions noted are these: at 0.1 µM.

The target of assay [13] is T4, Serine/threonine-protein kinase D3 (Homo sapiens). The settings on record: at 1 µM.
Assay [14] deals with T5, cGMP-dependent protein kinase 1 (Homo sapiens) (UniProt Q13976).
T5 sequence (whole entry): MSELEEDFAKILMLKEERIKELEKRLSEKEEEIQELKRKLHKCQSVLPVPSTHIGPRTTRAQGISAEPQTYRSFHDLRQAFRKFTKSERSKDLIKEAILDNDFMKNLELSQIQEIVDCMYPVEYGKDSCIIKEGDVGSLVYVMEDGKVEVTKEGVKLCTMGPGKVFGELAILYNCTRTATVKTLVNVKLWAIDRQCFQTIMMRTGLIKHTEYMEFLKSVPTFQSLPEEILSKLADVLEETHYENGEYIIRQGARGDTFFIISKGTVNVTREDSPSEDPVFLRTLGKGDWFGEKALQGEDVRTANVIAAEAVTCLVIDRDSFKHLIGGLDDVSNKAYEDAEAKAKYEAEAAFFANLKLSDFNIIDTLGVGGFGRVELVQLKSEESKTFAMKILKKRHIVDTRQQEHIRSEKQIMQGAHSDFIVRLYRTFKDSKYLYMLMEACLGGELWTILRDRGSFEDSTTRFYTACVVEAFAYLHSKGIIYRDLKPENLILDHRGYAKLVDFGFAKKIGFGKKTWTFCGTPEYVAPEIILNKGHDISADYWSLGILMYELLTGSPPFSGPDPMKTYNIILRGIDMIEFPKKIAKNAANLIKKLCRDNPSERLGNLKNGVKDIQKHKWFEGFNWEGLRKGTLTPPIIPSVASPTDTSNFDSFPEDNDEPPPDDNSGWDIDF
The settings on record: at 0.1 µM.

In assay [15] the target is T5, cGMP-dependent protein kinase 1 (Homo sapiens). The conditions noted are these: at 1 µM.
In assay [16] the target is T6, cGMP-dependent protein kinase 2 (Homo sapiens) (UniProt Q13237).
T6 sequence (whole entry): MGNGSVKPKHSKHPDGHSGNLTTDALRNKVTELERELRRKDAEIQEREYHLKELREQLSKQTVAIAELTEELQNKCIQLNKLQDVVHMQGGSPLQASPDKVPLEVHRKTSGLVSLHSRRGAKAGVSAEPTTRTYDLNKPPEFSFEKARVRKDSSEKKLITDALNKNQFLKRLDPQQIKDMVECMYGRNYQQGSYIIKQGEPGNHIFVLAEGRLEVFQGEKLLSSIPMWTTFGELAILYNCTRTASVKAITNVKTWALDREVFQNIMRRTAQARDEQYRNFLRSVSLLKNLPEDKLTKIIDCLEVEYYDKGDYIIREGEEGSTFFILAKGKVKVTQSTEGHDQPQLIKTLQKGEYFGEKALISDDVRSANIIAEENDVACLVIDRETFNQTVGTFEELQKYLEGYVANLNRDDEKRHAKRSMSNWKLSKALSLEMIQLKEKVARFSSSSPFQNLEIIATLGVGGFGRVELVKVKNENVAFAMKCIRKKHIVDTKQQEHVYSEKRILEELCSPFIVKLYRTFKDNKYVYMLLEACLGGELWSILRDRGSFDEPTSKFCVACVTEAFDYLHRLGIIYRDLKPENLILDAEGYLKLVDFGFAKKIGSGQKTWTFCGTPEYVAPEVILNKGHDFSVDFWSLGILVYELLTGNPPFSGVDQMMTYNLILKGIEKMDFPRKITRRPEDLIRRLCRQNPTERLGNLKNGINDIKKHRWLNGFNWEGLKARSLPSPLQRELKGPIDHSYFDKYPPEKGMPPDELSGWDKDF
The settings on record: at 0.1 µM.

The target in assay [17] is T6, cGMP-dependent protein kinase 2 (Homo sapiens). The conditions noted are these: at 1 µM.
For assay [18], the target named is T7, cAMP-dependent protein kinase catalytic subunit PRKX (Homo sapiens) (UniProt P51817).
T7 sequence (whole entry): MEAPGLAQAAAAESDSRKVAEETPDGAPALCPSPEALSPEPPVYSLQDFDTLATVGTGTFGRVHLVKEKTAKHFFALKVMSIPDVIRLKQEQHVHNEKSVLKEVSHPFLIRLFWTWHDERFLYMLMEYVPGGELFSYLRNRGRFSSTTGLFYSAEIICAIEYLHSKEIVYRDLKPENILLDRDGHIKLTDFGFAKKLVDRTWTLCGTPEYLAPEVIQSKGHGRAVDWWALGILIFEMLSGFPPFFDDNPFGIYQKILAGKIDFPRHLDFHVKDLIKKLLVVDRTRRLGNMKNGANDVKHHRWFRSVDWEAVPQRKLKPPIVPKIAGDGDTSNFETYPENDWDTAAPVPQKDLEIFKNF
The conditions noted are these: at 0.1 µM.

For assay [19], the target named is T7, cAMP-dependent protein kinase catalytic subunit PRKX (Homo sapiens). The conditions noted are these: at 1 µM.
In assay [20] the target is Rho-associated protein kinase 1 (Homo sapiens) (UniProt Q13464). The settings on record: at 0.1 µM.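 Also: values are mean percent inhibition of ROCK1.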
Chain of Rho-associated protein kinase 1 (Homo sapiens) (Q13464 2-1354 limits assumed): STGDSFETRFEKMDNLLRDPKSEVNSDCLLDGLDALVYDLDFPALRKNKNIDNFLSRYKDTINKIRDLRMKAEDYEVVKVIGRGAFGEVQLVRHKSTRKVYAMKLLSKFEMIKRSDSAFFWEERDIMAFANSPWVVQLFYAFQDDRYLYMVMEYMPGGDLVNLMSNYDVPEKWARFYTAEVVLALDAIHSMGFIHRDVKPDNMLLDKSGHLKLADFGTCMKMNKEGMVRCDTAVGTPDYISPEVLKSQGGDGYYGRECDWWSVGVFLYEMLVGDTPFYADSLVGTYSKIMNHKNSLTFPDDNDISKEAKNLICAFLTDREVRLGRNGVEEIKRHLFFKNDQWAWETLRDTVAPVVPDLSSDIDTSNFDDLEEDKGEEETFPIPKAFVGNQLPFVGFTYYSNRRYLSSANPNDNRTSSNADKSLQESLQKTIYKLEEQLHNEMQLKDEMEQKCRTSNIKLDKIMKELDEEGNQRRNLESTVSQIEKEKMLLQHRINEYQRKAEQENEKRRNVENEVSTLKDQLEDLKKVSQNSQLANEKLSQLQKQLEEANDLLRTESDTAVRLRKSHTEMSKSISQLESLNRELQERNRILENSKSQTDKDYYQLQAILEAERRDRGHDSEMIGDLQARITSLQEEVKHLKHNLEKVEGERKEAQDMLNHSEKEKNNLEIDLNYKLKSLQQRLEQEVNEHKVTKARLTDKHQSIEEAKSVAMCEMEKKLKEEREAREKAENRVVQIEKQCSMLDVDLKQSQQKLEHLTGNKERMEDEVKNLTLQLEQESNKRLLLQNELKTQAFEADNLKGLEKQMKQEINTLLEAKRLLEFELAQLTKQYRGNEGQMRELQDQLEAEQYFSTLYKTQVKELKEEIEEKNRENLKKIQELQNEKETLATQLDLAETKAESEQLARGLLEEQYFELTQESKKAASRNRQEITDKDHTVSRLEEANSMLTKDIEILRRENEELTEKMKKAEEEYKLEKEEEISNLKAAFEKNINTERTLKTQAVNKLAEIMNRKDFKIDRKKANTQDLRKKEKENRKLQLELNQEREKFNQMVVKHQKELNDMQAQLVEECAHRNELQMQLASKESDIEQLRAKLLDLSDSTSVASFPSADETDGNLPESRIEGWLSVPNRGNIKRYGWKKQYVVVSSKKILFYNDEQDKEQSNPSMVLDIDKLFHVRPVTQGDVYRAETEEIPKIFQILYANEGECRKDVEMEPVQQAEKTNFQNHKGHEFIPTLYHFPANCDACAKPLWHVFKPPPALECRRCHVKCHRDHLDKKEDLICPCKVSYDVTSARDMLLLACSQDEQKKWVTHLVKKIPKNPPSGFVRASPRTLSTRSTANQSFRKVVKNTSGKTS

Chain of Protein kinase C beta type (Homo sapiens) (P05771 2-671 limits assumed): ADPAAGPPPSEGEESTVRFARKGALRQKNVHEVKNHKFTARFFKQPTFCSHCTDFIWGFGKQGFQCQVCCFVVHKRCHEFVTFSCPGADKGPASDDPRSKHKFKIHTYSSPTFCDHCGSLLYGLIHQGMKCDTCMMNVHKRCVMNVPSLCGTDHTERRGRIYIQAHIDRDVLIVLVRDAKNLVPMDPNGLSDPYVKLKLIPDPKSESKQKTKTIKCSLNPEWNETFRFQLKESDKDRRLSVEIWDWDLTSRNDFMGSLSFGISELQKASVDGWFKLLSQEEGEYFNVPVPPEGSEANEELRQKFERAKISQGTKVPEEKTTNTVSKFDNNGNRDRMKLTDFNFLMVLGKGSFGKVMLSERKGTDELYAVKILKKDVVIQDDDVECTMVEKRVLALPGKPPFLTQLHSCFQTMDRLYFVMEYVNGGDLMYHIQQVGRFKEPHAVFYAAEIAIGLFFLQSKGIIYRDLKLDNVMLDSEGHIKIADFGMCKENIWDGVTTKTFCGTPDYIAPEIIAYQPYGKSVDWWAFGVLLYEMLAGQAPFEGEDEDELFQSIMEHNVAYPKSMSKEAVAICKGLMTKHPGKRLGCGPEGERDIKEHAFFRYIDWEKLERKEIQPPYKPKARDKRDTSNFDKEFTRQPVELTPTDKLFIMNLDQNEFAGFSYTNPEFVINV
Chain of Protein kinase C theta type (Homo sapiens) (Q04759 whole entry, looked up): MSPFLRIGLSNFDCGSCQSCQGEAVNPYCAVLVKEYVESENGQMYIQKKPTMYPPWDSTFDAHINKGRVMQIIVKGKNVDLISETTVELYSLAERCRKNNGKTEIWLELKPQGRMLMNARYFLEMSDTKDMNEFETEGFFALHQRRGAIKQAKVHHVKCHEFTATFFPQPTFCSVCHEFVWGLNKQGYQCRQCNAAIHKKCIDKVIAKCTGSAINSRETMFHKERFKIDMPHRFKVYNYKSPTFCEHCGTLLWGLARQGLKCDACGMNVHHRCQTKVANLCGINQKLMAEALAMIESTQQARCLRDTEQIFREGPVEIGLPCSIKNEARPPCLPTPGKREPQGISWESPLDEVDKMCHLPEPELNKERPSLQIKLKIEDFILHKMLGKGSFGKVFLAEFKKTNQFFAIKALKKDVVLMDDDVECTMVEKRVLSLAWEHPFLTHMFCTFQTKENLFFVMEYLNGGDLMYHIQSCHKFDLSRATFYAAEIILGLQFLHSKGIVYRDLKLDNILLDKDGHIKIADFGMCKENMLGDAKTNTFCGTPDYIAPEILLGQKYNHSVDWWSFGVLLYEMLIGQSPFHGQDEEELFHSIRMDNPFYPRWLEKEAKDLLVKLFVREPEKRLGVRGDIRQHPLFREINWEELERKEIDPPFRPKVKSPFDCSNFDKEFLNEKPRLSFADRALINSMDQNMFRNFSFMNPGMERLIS

On to `O=C(NCC1CC1)c1ccc(-c2cccc(C(=O)NC3CC3)c2)cc1`, for which the inhibition was -1.2% in assay [1]; 2.21% in assay [2]; 3.55% in [3]; 1.24% in [4]; -0.68% in [5]; 0.69% in assay [6]. Further, the inhibition in assay [7] is -1.18%; in assay [8] it was 1.97%; in assay [9] it was 2.45%; in assay [10] it was 2.36%; in assay [11], 2.14%; in [12], 2.87%. For the same compound, the inhibition in assay [13] came to 1.81%; in assay [14], 3.32%; in assay [15], 1.97%; in [16], 1.23%; in assay [17], 0.42%; in [18], 0.49%. The figures for the inhibition in assay [19] and in assay [20] were -0.06% and 1.17%, respectively.

On to `COc1cccc(-n2cnc3c(N/N=C/c4ccncc4)ncnc32)c1`, for which the inhibition is 3.14% in assay [1]; 0.58% in assay [2]; -0.97% in assay [3]; 0.62% in [4]; 4.42% in [5]; 2.34% in assay [6]. Further, the inhibition was 2.1% in assay [7]; -2.1% in [8]; -5.45% in [9]; -4.34% in assay [10]; -5.5% in [11]; -3.34% in assay [12]. The inhibition was -4.97% in assay [13]; 0.67% in assay [14]; 3.77% in [15]; 3.29% in [16]; 4.98% in [17]; 1.92% in assay [18]. The values for the inhibition in [19] and in [20] were 5.16% and 0.59%, respectively.

Values taken from ChEMBL document CHEMBL1961873, “Compounds: GSK PKIS; Assays: Nanosyn kinase panel” (2012).
